From PubChem BioAssay (NCI)
Compounds without any hit were thinned out: in the full panel of roughly 79,000, 15% have a hit. Calls of active or inactive are those of the source. Rule as the data show it: active = growth inhibition above about 70%; inactive = the rest.

Assays:
[1] = NCI Yeast Anticancer Drug Screen. Data for the rad50 strain (AID 155);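 also: 0% = growth of vehicle-only cultures of the same strain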; details: S. cerevisiae rad50 strain growth inhibition, hits give high values
Outline: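 Vehicle-treated cultures provide the reference for the growth inhibition reported for compound-exposed, repair-deficient yeast.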

[2] = NCI Yeast Anticancer Drug Screen. Data for the mec2-1 strain (AID 157); details: S. cerevisiae mec2-1 strain, hits give high values
Outline: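 Test agents were screened against the mec2-1 yeast strain, with defined DNA repair or cell cycle alteration. Growth was scored as inhibition against vehicle-only controls.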

[3] = NCI Yeast Anticancer Drug Screen. Data for the sgs1 mgt1 strain (AID 161);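 also: 0% = growth of cultures given vehicle only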; details: S. cerevisiae sgs1 mgt1 strain, hits give high values
Outline: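 Genetically altered yeast, compound exposure, growth inhibition relative to vehicle.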

[4] = NCI Yeast Anticancer Drug Screen. Data for the cln2 rad14 strain (AID 165);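 also: 0% = growth equal to vehicle treated cultures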; details: S. cerevisiae cln2 rad14 strain, hits give high values
Outline: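 Growth of compound-exposed yeast (cln2 rad14 genotype) measured and expressed as inhibition relative to vehicle.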

[5] = NCI Yeast Anticancer Drug Screen. Data for the bub3 strain (AID 167); details: S. cerevisiae bub3 mutant strain, hits give high values
Outline: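 Mutant yeast screening strain plus compound; vehicle-treated cultures serve as the 0% inhibition reference.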

[6] = NCI Yeast Anticancer Drug Screen. Data for the mlh1 rad18 strain (AID 175); details: S. cerevisiae mlh1 rad18 strain growth inhibition, hits give high values
Outline: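 In this whole-cell yeast screen, a strain with altered DNA damage repair is challenged with compound, and its growth is measured against matched vehicle-treated controls.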

[7] = at 5.0 µM (retest, dose inferred, filed as 0.5)
[8] = at 50.0 µM (retest, dose inferred, filed as 5.0)

Measured: growth inhibition

O=c1c(Cl)c(Cl)oc(Cl)c1Cl
active: [1]; [8] 98% | [1]; at 50.0 µM 79.2% | [2]; [8] 99% | [2]; at 50.0 µM 98.3% | [3]; [8] 99% | [3]; at 50.0 µM 88% | [4]; [8] 99% | [4]; at 50.0 µM 94.5% | [5]; [8] 99% | [5]; at 50.0 µM 98.8% | [6]; [8] 98% | [6]; at 50.0 µM 97.2%
inactive: [1]; [7] 42% | [2]; [7] 30% | [3]; [7] 45% | [4]; [7] 3% | [5]; [7] 43% | [6]; [7] 54%

C/C(=N/NC(N)=S)C(CN1CCOCC1)C(C1=C(O)c2ccccc2OC1)c1ccccc1 (stereo not given)
active: [1]; at 50.0 µM 75% | [2]; at 50.0 µM 71.8% | [3]; at 50.0 µM 80.9% | [4]; at 50.0 µM 75.4% | [5]; at 50.0 µM 71% | [6]; at 50.0 µM 77.7%
inactive: [1]; [7] 26% | [1]; [8] 26% | [2]; [7] 28% | [2]; [8] 28% | [3]; [7] 24% | [3]; [8] 24% | [4]; [7] 6% | [4]; [8] 6% | [5]; [7] 24% | [5]; [8] 24% | [6]; [7] 26% | [6]; [8] 26%

C[n+]1c(-c2cccc(OCCCCCCCCCCOc3cccc(-c4c5cc(N)ccc5c5ccc(N)cc5[n+]4C)c3)c2)c2cc(N)ccc2c2ccc(N)cc21
active: [1]; [7] 99% | [1]; [8] 81% | [1]; at 50.0 µM 79.4% | [2]; [7] 99% | [2]; [8] 84% | [2]; at 50.0 µM 84.4% | [3]; [7] 99% | [3]; [8] 85% | [3]; at 50.0 µM 87.9% | [4]; [7] 99% | [4]; [8] 86% | [4]; at 50.0 µM 88% | [5]; [7] 99% | [5]; [8] 80% | [5]; at 50.0 µM 84.2% | [6]; [7] 97% | [6]; at 50.0 µM 87.7%
inactive: [6]; [8] 68%

Oc1c(Br)cc(Br)cc1-c1ccccc1
inactive: [1]; [7] 0% | [2]; [7] 9% | [3]; [7] 2% | [4]; [7] -5% | [5]; [7] -5% | [6]; [7] -8%
active: [1]; [8] 99% | [1]; at 50.0 µM 98.1% | [2]; [8] 100% | [2]; at 50.0 µM 99.5% | [3]; [8] 99% | [3]; at 50.0 µM 99.5% | [4]; [8] 100% | [4]; at 50.0 µM 99.2% | [5]; [8] 100% | [5]; at 50.0 µM 99.3% | [6]; [8] 99% | [6]; at 50.0 µM 99.3%

CCC(/C=C/C(C)C1CCC2C3CC=C4C/C(=N/NC(N)=O)CCC4(C)C3CCC12C)C(C)C (stereo not given)
inactive: [1]; [7] -7% | [1]; [8] 6% | [1]; at 50.0 µM 9.95% | [2]; [7] -3% | [2]; [8] 2% | [2]; at 50.0 µM 9.3% | [3]; [7] -3% | [3]; [8] -5% | [3]; at 50.0 µM 50.9% | [4]; [7] -7% | [4]; [8] -9% | [4]; at 50.0 µM -1.15% | [5]; [7] -3% | [5]; [8] 2% | [5]; at 50.0 µM 24.1% | [6]; [7] -3% | [6]; [8] 5% | [6]; at 50.0 µM 28.9%

Nc1ccc(CCCCCc2ccc(N)cc2)cc1
active: [1]; [8] 80% | [1]; at 50.0 µM 98.6% | [2]; [8] 99% | [2]; at 50.0 µM 99% | [3]; [8] 96% | [3]; at 50.0 µM 98.9% | [4]; at 50.0 µM 98% | [5]; [8] 83% | [5]; at 50.0 µM 98.7% | [6]; [8] 98% | [6]; at 50.0 µM 98.7%
inactive: [1]; [7] -3% | [2]; [7] -9% | [3]; [7] 10% | [4]; [7] 1% | [4]; [8] 54% | [5]; [7] -6% | [6]; [7] -1%

CC[n+]1cnc(N)c2c(-c3ccc(Cl)cc3)cn(-c3ccc(C)cc3)c21
active: [1]; [8] 98% | [1]; at 50.0 µM 93.1% | [2]; [8] 99% | [2]; at 50.0 µM 95.5% | [3]; [8] 99% | [3]; at 50.0 µM 97.9% | [4]; [8] 98% | [5]; [8] 98% | [5]; at 50.0 µM 80.3% | [6]; [8] 98% | [6]; at 50.0 µM 97.8%
inactive: [1]; [7] -2% | [2]; [7] -4% | [3]; [7] -6% | [4]; [7] -6% | [4]; at 50.0 µM 46.9% | [5]; [7] -1% | [6]; [7] -3%

CCCCCC(Oc1ccc(Cl)cc1)C(=O)O (stereo not given)
inactive: [1]; [7] 2% | [2]; [7] 2% | [2]; at 50.0 µM 58.5% | [3]; [7] 3% | [4]; [7] -1% | [5]; [7] 7% | [6]; [7] -15%
active: [1]; [8] 84% | [1]; at 50.0 µM 81.7% | [2]; [8] 83% | [3]; [8] 85% | [3]; at 50.0 µM 80.2% | [4]; [8] 87% | [4]; at 50.0 µM 75.5% | [5]; [8] 87% | [5]; at 50.0 µM 71.5% | [6]; [8] 89% | [6]; at 50.0 µM 83.2%

CCCCCCCCCCCc1ccn[nH]1
active: [1]; [8] 98% | [1]; at 50.0 µM 98.4% | [2]; [8] 99% | [2]; at 50.0 µM 99.3% | [3]; [8] 99% | [3]; at 50.0 µM 99.3% | [4]; [8] 99% | [4]; at 50.0 µM 98.3% | [5]; [8] 98% | [5]; at 50.0 µM 99% | [6]; [8] 98% | [6]; at 50.0 µM 98.9%
inactive: [1]; [7] -7% | [2]; [7] 3% | [3]; [7] 9% | [4]; [7] -18% | [5]; [7] 14% | [6]; [7] -3%

C/C=C1\CC(C)(CC)C(C#N)(C#N)C(N)=C1C#N (stereo not given)
inactive: [1]; [7] 0% | [1]; [8] -9% | [1]; at 50.0 µM -5.9% | [2]; [7] -3% | [2]; [8] 0% | [2]; at 50.0 µM 10.5% | [3]; [7] 2% | [3]; [8] -4% | [3]; at 50.0 µM -4.35% | [4]; [7] -9% | [4]; [8] -3% | [4]; at 50.0 µM 3.35% | [5]; [7] -3% | [5]; [8] -2% | [5]; at 50.0 µM 50.9% | [6]; [7] 0% | [6]; [8] -9% | [6]; at 50.0 µM -28.7%
